Records with an inconclusive call do not appear. The source made the active and inactive calls. Unless noted, the call rests on the fitted dose curve; in most records, active means well fitted curve in the direction sought with a large enough effect in the repeat runs; inconclusive means weak or mixed curves; inactive means no such curve, though single readings can be large; an effect the other way counts as inactive or inconclusive.
Columns and labels:
[1] = target: Progesterone receptor (Homo sapiens) (UniProt P06401); assay: qHTS assay to identify small molecule agonists of the progesterone receptor (PR) signaling pathway (AID 1346784; calls by dose curve; further: nearly all actives have a fitted effect of over 30% in size)
Progesterone receptor (Homo sapiens), sequence (P06401 whole entry, looked up): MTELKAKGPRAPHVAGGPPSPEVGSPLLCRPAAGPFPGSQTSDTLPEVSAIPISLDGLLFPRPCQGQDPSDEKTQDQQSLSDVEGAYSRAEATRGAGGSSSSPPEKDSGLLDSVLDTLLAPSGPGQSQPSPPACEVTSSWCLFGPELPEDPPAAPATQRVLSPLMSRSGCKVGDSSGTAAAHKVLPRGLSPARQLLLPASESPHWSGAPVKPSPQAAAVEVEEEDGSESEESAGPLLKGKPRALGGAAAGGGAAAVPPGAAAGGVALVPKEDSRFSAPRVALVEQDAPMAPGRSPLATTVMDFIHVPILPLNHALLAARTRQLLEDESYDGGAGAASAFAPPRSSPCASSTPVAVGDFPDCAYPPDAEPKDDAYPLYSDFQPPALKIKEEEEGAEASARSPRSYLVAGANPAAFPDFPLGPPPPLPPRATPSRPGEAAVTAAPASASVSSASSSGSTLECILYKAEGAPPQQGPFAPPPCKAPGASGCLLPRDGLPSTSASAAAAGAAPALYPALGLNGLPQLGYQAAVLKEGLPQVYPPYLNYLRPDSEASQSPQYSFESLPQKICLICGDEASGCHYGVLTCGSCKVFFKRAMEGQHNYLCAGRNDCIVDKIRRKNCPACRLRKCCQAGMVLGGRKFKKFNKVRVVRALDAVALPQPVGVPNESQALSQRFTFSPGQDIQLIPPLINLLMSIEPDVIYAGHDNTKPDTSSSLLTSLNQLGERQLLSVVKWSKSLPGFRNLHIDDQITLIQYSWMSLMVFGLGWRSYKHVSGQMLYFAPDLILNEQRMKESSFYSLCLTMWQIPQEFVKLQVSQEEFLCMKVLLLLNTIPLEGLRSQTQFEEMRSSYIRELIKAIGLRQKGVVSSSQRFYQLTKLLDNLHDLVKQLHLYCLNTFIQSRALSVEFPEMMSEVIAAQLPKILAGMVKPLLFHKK
In short: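 Reporter assay, GripTite PR-UAS-bla HEK 293T cells: 16 hr exposure to DMSO-dissolved compounds at 37C, 5% CO2, in steroid-depleted (2% charcoal-stripped FBS) medium; beta-lactamase measured by FRET fluorescence.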

[2] = qHTS assay to identify small molecule antagonists of the progesterone receptor (PR) signaling pathway - cell viability counter screen (AID 1346798); further: series mostly up to about 92 µM; nearly all actives have a fitted effect of over 50% in size
In short: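 In the same plates used for the beta-lactamase readout, cell viability of compound- and R5020-treated PR-UAS-bla HEK293T cells (16 hr, 37C) was assessed by CellTiter-Glo luminescence.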

[3] = qHTS assay to identify small molecule agonists of the progesterone receptor (PR) signaling pathway - cell viability counter screen (AID 1346799; calls by dose curve; further: nearly all actives have a fitted effect of over 45% in size)
In short: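 Multiplexed viability read: CellTiter-Glo luminescence, 30 min RT, following LiveBLAzer FRET measurement on PR-UAS-bla HEK293T cells exposed to compounds 16 hr.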

[4] = qHTS assay to identify small molecule antagonists of the TGF-beta/Smad signaling pathway - cell viability counter screen (AID 1346824); further: nearly all actives have a fitted effect of over 50% in size
In short: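 Cytotoxicity counter-screen run in the same wells as the beta-lactamase Smad reporter read: CellTiter-Glo luminescence after 30 min at room temperature. HEK 293T SBE-bla cells had 5 hr compound exposure at 37 C with TGF-beta1 (0.25 ng/mL stock).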

[5] = qHTS assay to identify small molecule agonists of the TGF-beta/Smad signaling pathway - cell viability counter screen (AID 1346829); further: top concentration of the series differs between compounds; nearly all actives have a fitted effect of over 45% in size
In short: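 In parallel with the Smad reporter read, viability of HEK 293T cells stably carrying SBE-bla is quantified by ATP luminescence following 5 hr compound treatment.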

[6] = qHTS assay to identify small molecule agonists of the TGF-beta/Smad signaling pathway (AID 1346859; active means well fitted activation curve with a large enough effect in the signal ratio in the repeat runs, not every such curve was filed as active; the % refers to the signal ratio; further: series mostly up to about 77 µM)
In short: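 Screening used HEK 293T SBE-bla cells at 4,000/well. Test agents: 5 hr, 37 C. Detection: FRET substrate, 2 hr RT, then excitation 405 nm with emissions at 460 and 530 nm.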

[7] = Human pregnane X receptor (PXR) small molecule agonists, qHTS cell viability counter screen (AID 1346977); further: nearly all actives have a fitted effect of over 50% in size; further: potency means the concentration at half of the fitted maximal effect
In short: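 In each well, the PXR reporter HepG2 line was checked for viability: CellTiter-Fluor reagent added 23hr post-dosing, fluorescence read after 1hr incubation at 37C.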

[8] = Caspase-3/7 induction in HepG2 cells by small molecules, qHTS assay (AID 1346978); further: nearly all actives have a fitted effect of over 15% in size
In short: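 Caspase-3/7 induction was measured by Caspase-Glo 3/7 luminescence (30 min, room temperature) after a 17 hr compound exposure of wild-type HepG2 cells seeded at 2,000 per well and pre-incubated 5 hr.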

[9] = Caspase-3/7 induction in CHO-K1 cells by small molecules, qHTS cell viability counter screen (AID 1346979); further: nearly all actives have a fitted effect of over 35% in size
In short: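 Following a 5hr settling period, CHO-K1 cells at 1,500 per well received DMSO-dissolved compounds. Cell viability was quantified 16hr later by CellTiter-Fluor fluorescence, measured after 1hr with reagent at 37C.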

[10] = target: Nuclear receptor subfamily 1 group I member 2 (Homo sapiens) (UniProt O75469); assay: Human pregnane X receptor (PXR) small molecule agonists, qHTS assay (AID 1346982); further: nearly all actives have a fitted effect of over 35% in size; further: potency means the concentration at half of the fitted maximal effect
Nuclear receptor subfamily 1 group I member 2 (Homo sapiens), sequence (O75469 whole entry, looked up): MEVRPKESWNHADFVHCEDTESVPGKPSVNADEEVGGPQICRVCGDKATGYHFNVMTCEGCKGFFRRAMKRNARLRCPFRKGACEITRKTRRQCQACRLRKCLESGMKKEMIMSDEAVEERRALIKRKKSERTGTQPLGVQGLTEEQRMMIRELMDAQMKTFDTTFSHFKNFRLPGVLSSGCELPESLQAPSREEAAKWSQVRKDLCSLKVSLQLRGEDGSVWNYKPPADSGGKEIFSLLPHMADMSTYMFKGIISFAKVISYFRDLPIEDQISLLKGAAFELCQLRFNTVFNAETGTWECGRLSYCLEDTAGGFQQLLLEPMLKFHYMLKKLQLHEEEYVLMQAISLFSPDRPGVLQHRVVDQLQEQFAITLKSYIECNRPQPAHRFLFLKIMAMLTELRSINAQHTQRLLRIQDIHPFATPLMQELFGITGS
In short: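 Cells: HepG2 stably carrying PXR-Luc. Medium held 5% charcoal-stripped FBS. Compounds in DMSO added after 5 hr plating, incubated 24 hr, then luminescence quantified with ONE-Glo.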

[11] = target: Cytochrome P450 2D6 (Homo sapiens) (UniProt P10635); assay: Cytochrome P450 Family 2 Subfamily D Member 6 (CYP2D6) small molecule antagonists: luciferase reporter qHTS assay (AID 1671196); further: nearly all actives have a fitted effect of over 50% in size; further: potency means the concentration at half of the fitted maximal effect; on activity change, negative = inhibition: series mostly up to about 120 µM
Cytochrome P450 2D6 (Homo sapiens), sequence (P10635 whole entry, looked up): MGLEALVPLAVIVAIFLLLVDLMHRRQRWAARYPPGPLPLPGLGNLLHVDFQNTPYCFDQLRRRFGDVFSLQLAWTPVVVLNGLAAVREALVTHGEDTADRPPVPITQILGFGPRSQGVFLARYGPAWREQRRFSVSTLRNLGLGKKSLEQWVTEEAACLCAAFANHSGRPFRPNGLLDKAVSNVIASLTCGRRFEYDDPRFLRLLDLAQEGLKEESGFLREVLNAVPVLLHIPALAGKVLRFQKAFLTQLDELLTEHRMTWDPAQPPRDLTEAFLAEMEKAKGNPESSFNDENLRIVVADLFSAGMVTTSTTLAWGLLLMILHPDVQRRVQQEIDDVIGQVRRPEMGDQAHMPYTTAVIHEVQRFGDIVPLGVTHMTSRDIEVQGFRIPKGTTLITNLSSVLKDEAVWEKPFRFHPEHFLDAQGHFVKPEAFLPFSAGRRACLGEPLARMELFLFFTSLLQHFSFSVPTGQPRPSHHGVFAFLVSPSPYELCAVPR
In short: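 Enzyme and proluciferin substrate were first combined with test chemical for 10 min at room temperature. Adding NADPH regeneration solution started a 1 h reaction, stopped with luciferin detection reagent and read by luminescence 20 min later.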

[12] = target: Cytochrome P450 2C19 (Homo sapiens) (UniProt P33261); assay: Cytochrome P450 Family 2 Subfamily C Member 19 (CYP2C19) small molecule antagonists: luciferase reporter qHTS assay (AID 1671197); further: nearly all actives have a fitted effect of over 65% in size; further: potency means the concentration at half of the fitted maximal effect; on activity change, negative = inhibition: series mostly up to about 120 µM
Cytochrome P450 2C19 (Homo sapiens), sequence (P33261 whole entry, looked up): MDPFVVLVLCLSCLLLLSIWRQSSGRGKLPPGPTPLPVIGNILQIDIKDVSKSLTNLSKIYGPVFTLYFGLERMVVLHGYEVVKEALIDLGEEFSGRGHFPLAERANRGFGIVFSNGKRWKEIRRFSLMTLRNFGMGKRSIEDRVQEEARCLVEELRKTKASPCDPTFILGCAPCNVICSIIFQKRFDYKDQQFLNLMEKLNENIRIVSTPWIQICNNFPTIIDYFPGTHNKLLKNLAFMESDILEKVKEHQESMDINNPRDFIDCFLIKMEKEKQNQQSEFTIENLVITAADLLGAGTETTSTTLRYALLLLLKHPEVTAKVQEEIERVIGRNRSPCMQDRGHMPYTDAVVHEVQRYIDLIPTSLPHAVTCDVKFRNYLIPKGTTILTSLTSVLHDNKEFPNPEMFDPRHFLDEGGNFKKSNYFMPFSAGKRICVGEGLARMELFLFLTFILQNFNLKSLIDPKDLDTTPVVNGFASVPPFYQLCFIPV
In short: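 Compounds were tested on CYP2C19 activity via proluciferin conversion to luciferin. The 37C, 1 h reaction followed NADPH addition; detection reagent stopped it.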

[13] = target: Cytochrome P450 2C9 (Homo sapiens) (UniProt P11712); assay: Cytochrome P450 Family 2 Subfamily C Member 9 (CYP2C9) small molecule antagonists: luciferase reporter qHTS assay (AID 1671198); further: nearly all actives have a fitted effect of over 50% in size; further: potency means the concentration at half of the fitted maximal effect; on activity change, negative = inhibition: series mostly up to about 120 µM
Cytochrome P450 2C9 (Homo sapiens), sequence (P11712 whole entry, looked up): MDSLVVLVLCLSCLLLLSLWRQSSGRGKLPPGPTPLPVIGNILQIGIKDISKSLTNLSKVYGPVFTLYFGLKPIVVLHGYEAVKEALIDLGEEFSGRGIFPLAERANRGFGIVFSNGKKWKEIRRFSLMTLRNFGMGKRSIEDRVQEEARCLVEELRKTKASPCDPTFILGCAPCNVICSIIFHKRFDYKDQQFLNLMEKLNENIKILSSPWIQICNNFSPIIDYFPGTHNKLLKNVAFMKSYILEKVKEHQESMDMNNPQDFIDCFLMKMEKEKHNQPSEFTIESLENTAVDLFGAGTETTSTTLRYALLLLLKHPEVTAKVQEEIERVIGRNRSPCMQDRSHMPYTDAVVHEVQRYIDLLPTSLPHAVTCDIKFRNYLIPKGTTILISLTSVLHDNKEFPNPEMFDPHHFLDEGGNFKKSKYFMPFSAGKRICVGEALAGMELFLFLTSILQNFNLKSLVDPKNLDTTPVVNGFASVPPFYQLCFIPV
In short: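 Enzyme-substrate mix preincubated with compound 10 min at room temperature; reaction started with NADPH regeneration solution, 1 h 37C. Luminescent luciferin product read after 20 min detection reagent.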

[14] = target: Thyrotropin-releasing hormone receptor (Homo sapiens) (UniProt P34981); assay: qHTS assay to identify small molecule antagonists of the thyrotropin-releasing hormone receptor (TRHR) signaling pathway (AID 1346877; active means well fitted inhibition curve with a large enough effect in the repeat runs, not every such curve was filed as active; further: series mostly up to about 51 µM)
Thyrotropin-releasing hormone receptor (Homo sapiens), sequence (P34981 whole entry, looked up): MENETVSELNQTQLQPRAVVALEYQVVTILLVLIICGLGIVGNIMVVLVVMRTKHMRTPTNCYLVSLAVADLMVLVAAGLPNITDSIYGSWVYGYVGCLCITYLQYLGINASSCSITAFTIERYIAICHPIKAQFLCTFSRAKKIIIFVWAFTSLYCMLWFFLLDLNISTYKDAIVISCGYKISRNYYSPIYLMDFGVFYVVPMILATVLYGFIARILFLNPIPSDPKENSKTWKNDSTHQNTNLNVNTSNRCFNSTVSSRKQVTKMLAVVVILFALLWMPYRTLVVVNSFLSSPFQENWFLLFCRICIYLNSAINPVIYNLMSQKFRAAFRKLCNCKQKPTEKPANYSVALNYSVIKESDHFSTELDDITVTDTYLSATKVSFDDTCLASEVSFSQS
In short: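 Antagonism is measured as suppression of the calcium response to 1 nM TRH in TRHR-HEK293 cells that have been dye-loaded for 2 h at 37 °C after overnight plating. Each compound is tested at 15 concentrations in triplicate.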

[15] = target: Thyrotropin-releasing hormone receptor (Homo sapiens) (UniProt P34981); assay: qHTS assay to identify small molecule agonists of the thyrotropin-releasing hormone receptor (TRHR) signaling pathway (AID 1346891; calls by dose curve; further: series mostly up to about 58 µM)
In short: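 Readout was intracellular calcium fluorescence in TRHR-Hek293 cells. Cells were incubated 18 h, dye-loaded 2 h at 37 °C, and treated with compound in agonist mode.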

[16] = Caspase-3/7 induction in CHO-K1 cells by small molecules, qHTS assay (AID 1346980); further: nearly all actives have a fitted effect of over 15% in size
In short: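 Luminescent Caspase-Glo 3/7 read (30min, room temperature) quantified apoptosis induction. Cells were wild-type CHO-K1, treated with compound for 17hr at 37 C and 5% CO2.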

[17] = Caspase-3/7 induction in HepG2 cells by small molecules, qHTS cell viability counter screen (AID 1346981); further: nearly all actives have a fitted effect of over 30% in size; further: potency means the concentration at half of the fitted maximal effect; on activity change, negative = cytotoxicity: series mostly up to about 92 µM
In short: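 Cell viability is measured as a cytotoxicity counter screen alongside the Caspase-Glo 3/7 readout in identical wells. Wild-type HepG2 cells are treated with test compounds for 16 hr at 37 C before CellTiter-Fluor addition and a 1-hr incubation.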

[18] = target: Nuclear receptor subfamily 1 group I member 2 (Rattus norvegicus) (UniProt Q9R1A7); assay: Rat pregnane X receptor (rPXR) activation by small molecules, qHTS assay (AID 1346983); settings: rPXR luciferase reporter cells, One-Glo luminescence, 24 h; max activation: hits give high values; further: nearly all actives have a fitted effect of over 20% in size
Nuclear receptor subfamily 1 group I member 2 (Rattus norvegicus), sequence (Q9R1A7 whole entry, looked up): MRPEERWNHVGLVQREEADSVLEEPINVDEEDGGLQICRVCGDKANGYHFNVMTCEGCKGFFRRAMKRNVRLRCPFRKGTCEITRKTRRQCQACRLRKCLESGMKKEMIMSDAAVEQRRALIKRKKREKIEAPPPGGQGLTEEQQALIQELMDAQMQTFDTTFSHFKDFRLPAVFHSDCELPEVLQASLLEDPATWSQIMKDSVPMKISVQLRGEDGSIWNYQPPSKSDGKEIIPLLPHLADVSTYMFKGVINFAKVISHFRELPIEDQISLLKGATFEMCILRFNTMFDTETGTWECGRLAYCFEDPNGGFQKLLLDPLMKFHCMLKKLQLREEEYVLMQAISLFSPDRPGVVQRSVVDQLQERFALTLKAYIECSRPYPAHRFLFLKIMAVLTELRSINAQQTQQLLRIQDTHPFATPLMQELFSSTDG
In short: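 Luminescent readout (One-Glo luciferase, 30 min room temperature) followed 24 hr compound treatment at 37 C of rPXR cells plated 2,000 per well and preincubated 5hr; qHTS format with compounds delivered in DMSO.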

[19] = target: Nuclear receptor subfamily 1 group I member 2 (Homo sapiens) (UniProt O75469); assay: CYP3A4 induction through human pregnane X receptor (PXR) by small molecules, qHTS assay (AID 1346984); further: nearly all actives have a fitted effect of over 40% in size
In short: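 Quantitative HTS in DPX-2 cells, i.e. HepG2 transfected with PXR response element and CYP3A4-promoter luciferase. Compounds in DMSO incubated 24hr at 37C; then P450-Glo CYP3A4 substrate, 3uM final, 3hr; One-Glo luminescence.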
On the % scale 0 is the no-effect control and ±100 the full control effect.

C=CC(=O)OCCN(CC)CC
inactive: outcome [1] | Potency [2] | Potency [3] | Potency [4] | Potency [5] | Potency [6] | Potency [7] | Potency [8] | Potency [9] | Potency [10] | Potency [11] | Potency [12] | Potency [13]

COc1cc(C(=O)NS(=O)(=O)c2ccccc2C)ccc1Cc1cn(C)c2ccc(NC(=O)OC3CCCC3)cc12
active: Potency [13] 15.5 µM
inactive: outcome [1] | Potency [2] | Potency [3] | Potency [4] | Potency [5] | Potency [6] | Potency [14] | Potency [15] | Potency [7] | Potency [8] | Potency [16] | Potency [17] | max activation [18] -0.0293% | Potency [11] | Potency [12]

Clc1nc2ccccc2s1
inactive: outcome [1] | Potency [2] | Potency [3] | Potency [4] | Potency [5] | Potency [6] | Potency [14] | Potency [15] | Potency [7] | Potency [8] | Potency [9] | Potency [16] | Potency [10] | Potency [11] | Potency [12] | Potency [13]

CCCCCCCC(C)=O
inactive: outcome [1] | Potency [2] | Potency [3] | Potency [4] | Potency [5] | Potency [6] | Potency [7] | Potency [8] | Potency [9] | Potency [16] | Potency [17] | Potency [10] | Potency [13]

C=C(C)C(=O)OCCC[Si](Cl)(Cl)Cl
inactive: outcome [1] | Potency [2] | Potency [4] | Potency [5] | Potency [6] | Potency [7] | Potency [8] | Potency [9] | Potency [16] | Potency [17] | Potency [10]
active: Potency [12] 80.4 µM | Potency [13] 22.7 µM

C=CC(C)C#N (stereo not drawn)
inactive: outcome [1] | Potency [2] | Potency [4] | Potency [5] | Potency [6] | Potency [7] | Potency [8] | Potency [9] | Potency [16] | Potency [10] | Potency [11] | Potency [12] | Potency [13]

CC1(C)C(=O)N(CO)C(=O)N1CO
inactive: outcome [1] | Potency [2] | Potency [3] | Potency [4] | Potency [5] | Potency [6] | Potency [14] | Potency [15] | Potency [7] | Potency [8] | Potency [16] | Potency [17] | Potency [10] | Potency [11] | Potency [12] | Potency [13]

CCCCCCC(C)OC(=O)COc1nc(F)c(Cl)c(N)c1Cl (stereo not drawn)
inactive: outcome [1] | Potency [2] | Potency [3] | Potency [4] | Potency [5] | Potency [6] | Potency [14] | Potency [15] | Potency [7] | Potency [9] | Potency [16] | Potency [17] | Potency [10]
active: Potency [12] 4.48 µM | Potency [13] 17.8 µM

CCCC(O)C(O)CO (stereo not drawn)
inactive: outcome [1] | Potency [2] | Potency [3] | Potency [4] | Potency [5] | Potency [6] | Potency [14] | Potency [15] | Potency [7] | Potency [8] | Potency [9] | Potency [16] | Potency [17] | Potency [11] | Potency [12] | Potency [13]

COC(=O)[C@]1(C)CCC[C@@]2(C)[C@H]1CC=C1C=C(C(C)C)CC[C@@H]12
active: Potency [10] 17.2 µM | Potency [12] 28.3 µM | Potency [13] 31.7 µM
inactive: outcome [1] | Potency [2] | Potency [4] | Potency [5] | Potency [6] | Potency [14] | Potency [7] | Potency [8] | Potency [9] | Potency [16] | Potency [17]

CC1CCCCN1CCCOC(=O)c1ccc(OC2CCCCC2)cc1 (stereo not drawn)
inactive: outcome [1] | Potency [2] | Potency [3] | Potency [4] | Potency [5] | Potency [6] | Potency [14] | Potency [15] | Potency [7] | Potency [8] | Potency [16] | Potency [17] | Potency [12] | Potency [13]
active: Potency [11] 15.5 µM

NCCCCCCNCCCCCCN
inactive: outcome [1] | Potency [2] | Potency [3] | Potency [4] | Potency [5] | Potency [6] | Potency [14] | Potency [15] | Potency [7] | Potency [8] | Potency [9] | Potency [16] | Potency [10] | Potency [12] | Potency [13]
active: Potency [11] 4.94 µM

OCCCCl
inactive: outcome [1] | Potency [2] | Potency [4] | Potency [5] | Potency [6] | Potency [14] | Potency [15] | Potency [7] | Potency [8] | Potency [9] | Potency [16] | Potency [17] | Potency [10] | Potency [11] | Potency [12] | Potency [13]

C=C/C=C/C=C/CCCCC
inactive: activation [1] -1.1% [at 19 µM] | activity change, negative = cytotoxicity [2] 13.8% [at 18.9 µM] | activity change, negative = cytotoxicity [3] -2.82% [at 19 µM] | viability change, negative = cytotoxic [4] -6.86% [at 15.8 µM] | activity change, negative = cytotoxicity [5] -1.35% [at 15.8 µM] | activation [6] -2.28% [at 15.8 µM] | activity change, negative = cytotoxicity [7] 3.3% [at 19 µM] | caspase activation [8] -0.0295% [at 19 µM] | activity change, negative = cytotoxicity [9] -1.73% [at 19 µM] | caspase-3/7 activation [16] 0.387% [at 19 µM] | activity change, negative = cytotoxicity [17] -1.07% [at 19 µM] | activity change, negative = inhibition [11] -25.6% [at 23.6 µM]
active: Potency [13] 16.9 µM

Cc1nc(Nc2ncc(C(=O)Nc3c(C)cccc3Cl)s2)cc(N2CCN(CCO)CC2)n1
active: Potency [7] 9.44 µM | Potency [17] 18.8 µM | Potency [10] 1.06 µM
inactive: outcome [1] | Potency [2] | Potency [3] | Potency [4] | Potency [5] | Potency [6] | Potency [14] | Potency [15] | Potency [16] | Potency [19]

Source: PubChem BioAssay (Tox21)
